In the library only some 28% were active in any assay of this set; here they are far more common.
D1 allo mod = D1 CRE-luciferase signal change, two-sided – cell-based, HEK293 D1, dopamine EC30, D1 allosteric modulator project, primary screen; 58,000 compounds, 5.9% hits; AID 641, 2007; B-score at 10 µM; dopamine EC30 potentiation; actives deviate in either direction;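 active means luminescence count or its row- and column-corrected plate score outside the 99.7% band of the plate's sample wells, on either side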
CYP2C9 inh = blockers of cytochrome P450 2C9 activity – biochemical, luminescence, ADME assay, primary screen; P11712; CYP2C9 Supersomes, luciferin-H conversion; inhibition, % at 5 µM; 96,000 compounds, 20% hits; AID 777, 2007;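 active means blocking of liver enzyme CYP2C9 beyond about 50% at 5 µM, limit read from the data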
CYP2C9 activ = human CYP2C9 activators, primary screen, biochemical, luminescence; recombinant CYP2C9, luciferin-H conversion; active compounds read high; factor 1 = untreated enzyme, 0 = blocked; activation factor at 5 µM; Cytochrome P450 2C9 (Homo sapiens), P11712; 96,000 compounds, 1.4% hits;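 active means activation factor of 2 or more for CYP2C9 at a 5 µM dose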;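 further: 0 = sulfaphenazole-blocked wells and 1 = vehicle-only wells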
hDAT+cocaine = changed hDAT dopamine uptake under cocaine IC80, either direction, primary screen, cocaine antagonist project, cell-based, LLC-PK1 hDAT, [14C]-dopamine uptake, MLSMR | LLC-PK1 hDAT cells, [14C]-dopamine uptake with cocaine IC80; actives deviate in either direction | B-score at 10 µM | 110,000 compounds, 1.3% hits | AID 449768, 2010;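 active means Z score or B-score, a plate-position-corrected score, falls beyond the plate's 99.7% confidence bounds, in either direction; inactive means both scores lie inside the 99.7% bounds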;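 further: scored against the spread of the other compound wells on the same plate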
Target sequence (Q01959 whole entry, looked up): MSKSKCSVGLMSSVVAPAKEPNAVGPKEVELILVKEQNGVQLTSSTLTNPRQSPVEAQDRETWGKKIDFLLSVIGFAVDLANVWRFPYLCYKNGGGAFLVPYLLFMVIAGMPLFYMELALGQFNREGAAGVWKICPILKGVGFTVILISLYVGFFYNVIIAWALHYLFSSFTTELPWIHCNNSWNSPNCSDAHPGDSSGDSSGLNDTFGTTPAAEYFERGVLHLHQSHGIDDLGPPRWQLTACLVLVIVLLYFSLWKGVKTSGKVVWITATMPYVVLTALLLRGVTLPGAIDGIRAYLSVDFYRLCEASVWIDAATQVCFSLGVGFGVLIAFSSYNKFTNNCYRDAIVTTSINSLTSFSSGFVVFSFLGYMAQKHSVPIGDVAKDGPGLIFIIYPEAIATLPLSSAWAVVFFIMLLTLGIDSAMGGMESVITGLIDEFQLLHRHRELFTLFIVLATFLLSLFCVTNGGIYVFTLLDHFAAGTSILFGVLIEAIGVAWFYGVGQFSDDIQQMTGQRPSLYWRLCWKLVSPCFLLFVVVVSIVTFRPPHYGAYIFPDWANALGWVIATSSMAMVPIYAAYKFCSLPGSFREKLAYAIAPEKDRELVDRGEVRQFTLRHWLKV
CYP2C19 act = human CYP2C19 activators, primary screen, biochemical, luminescence. recombinant CYP2C19, luciferin-H EGE luminescence; active compounds read high; 0 = fully inhibited enzyme, 1 = untreated enzyme. activation factor at 5 µM. 96,000 tested, under 10 active. AID 1025, 2008;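 active means activation factor of at least 2 at 5 µM in the primary screen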;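 further: 0 = wells with 2.5 mM tranylcypromine and 1 = vehicle-only wells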
CYP2C19 inh = blockers of cytochrome P450 2C19 activity – biochemical, luminescence, ADME assay, primary screen; inhibition, % at 5 µM; 96,000 compounds, 21% hits; P33261; CYP2C19 Supersomes, luciferin-H EGE luminescence, 30 min;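 active means CYP2C19 inhibition above a set limit at 5 µM in the primary screen, cut at about 50% in these data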;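 further: plate controls were negative control wells for no effect and 2.5 mM tranylcypromine positive control for full effect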
* = called active by the depositor; x = no result given.

SMILES | D1 allo mod | CYP2C9 inh | CYP2C9 activ | hDAT+cocaine | CYP2C19 act | CYP2C19 inh
COc1ccc2c(c1)C(C)CC(C)(C)N2C(=O)CSc1nc2ccccc2s1 (stereo unspecified) | x | 53.5* | 0.5 | 0.518 | 0.3 | 71.3*
COc1ccc(C2=CC(c3ccc(F)cc3)n3nnnc3N2)cc1 (stereo unspecified) | x | 92.8* | 0.1 | x | 0.5 | 51.6*
CCN(CC)S(=O)(=O)c1ccc(NC(=O)CN(c2ccc(OC)cc2OC)S(C)(=O)=O)cc1 | x | 100.0* | 0 | 1.51 | 0.1 | 85.9*
O=C(Nc1ccc(-n2cnnn2)cc1)C1CCCN1C(=O)NC1CCCCC1 (stereo unspecified) | -0.743 | 58.7* | 0.4 | -0.898 | 0.3 | 66.5*
CCOc1ccc(OCCSc2nc3ccccc3[nH]2)cc1 | x | x | x | 0.158 | x | x
Clc1ccc(SCc2cc(-c3ccccc3)on2)cc1 | x | -19.4 | 1.2 | -0.989 | 0.1 | 90.4*
Fc1ccc(CSc2nc3ccccc3[nH]2)cc1 | x | 55.5* | 0.4 | x | 0.1 | 93.4*
COc1ccc(NS(=O)(=O)c2cccc(-c3nnc4n3CCCCC4)c2)cc1 | x | 82.5* | 0.2 | 0.282 | 0.6 | 43.7
CCN(CC)c1ccc(SS(=O)(=O)O)cc1 | x | -8.7 | 1.1 | 0.275 | 1.1 | -11.6
O=C(Cn1nnc(-c2ccccc2Cl)n1)N/N=C/c1ccc2c(c1)OCO2 | x | -76.4 | 1.8 | -1.67 | 0.9 | 5.2
CCOc1ccc2[nH]c(=O)c(CN(Cc3cccnc3)C(=O)Nc3ccccc3OC)cc2c1 | 0.562 | 22.2 | 0.8 | -0.0331 | 0.5 | 53.9*
CCc1ccc(/C=N/NC(=O)c2cc(C3CC3)nc3ccccc23)s1 | x | 81.4* | 0.2 | 0.042 | 0.8 | 25.0
O=C(c1ccccc1)N1CCC(c2nc(-c3ccc(S(=O)(=O)N4CCOCC4)cc3)no2)CC1 | x | 13.3 | 0.9 | 0.906 | 1 | -4.4
O=C(COC(=O)C1CCC1)Nc1ccc(OC(F)F)cc1 | -0.116 | 11.7 | 0.9 | 0.00247 | 0.1 | 86.1*
Cn1c(N2CCN(C(=O)C34CC5CC(CC(C5)C3)C4)CC2)nc2ccccc21 | 0.499 | 6.7 | 0.9 | x | 1 | -0.9
COc1ccc(-c2nnc(SCc3nnc(-c4ccc(Cl)cc4)o3)n2-c2ccccc2)cc1 | -0.0466 | 54.4* | 0.5 | 0.498 | 0.6 | 36.5
COc1ccccc1OCCNC(=O)c1ccccc1C | -0.713 | -60.7 | 1.6 | -0.165 | 0.5 | 47.4
Cc1ccc(C(=O)N2CCN(Cc3ccc4c(c3)OCO4)CC2)o1 | x | 41.8 | 0.6 | -0.735 | 0.5 | 49.5
CCN(CC)CCCNC(=O)Cn1cc2c(n1)CCC(C)C2 (stereo unspecified) | -0.382 | -4.4 | 1 | -0.527 | 1.1 | -8.7
O=C(NCCc1ccc(Cl)cc1)C1CCN(S(=O)(=O)c2ccc(-n3cnnn3)cc2)CC1 | -0.724 | 3.7 | 1 | 0.476 | 1 | 0.2
COc1ccc(NC(=O)CCN2CCN(S(=O)(=O)c3cc(Cl)ccc3OC)CC2)cc1 | 0.0566 | 64.8* | 0.4 | -0.183 | 0 | 96.8*
Cc1nn(-c2ccccc2)c2nc(N)c(C#N)c(-c3ccc(F)cc3)c12 | -0.786 | 84.0* | 0.2 | -1.05 | 1 | 2.2
CCN(CC)CCNC(=O)c1ccccc1C(=O)c1ncc[nH]1 | 0.898 | 20.6 | 0.8 | 0.00327 | 0.9 | 13.8
COC(C[C@H](O)C[C@H](O)[C@H](C)OCc1ccccc1)OC | x | x | x | -0.18 | x | x
CCc1ccc(/C(C)=N\Nc2ccc([N+](=O)[O-])cc2)cc1 | x | 7.3 | 0.9 | 0.122 | 0.8 | 22.2
SMILES | D1 allo mod | CYP2C9 inh | CYP2C9 activ | hDAT+cocaine | CYP2C19 act | CYP2C19 inh
Cc1ccc(C(C)C)c(OCC(=O)c2c(O)c3ccccc3oc2=O)c1 | x | x | x | 0.353 | x | x
COc1cc(OC)cc(OCC(O)Cn2ccnc2)c1 (stereo unspecified) | 1.14 | 91.2* | 0.1 | -1.8 | 0 | 98.3*
Cc1cccc(N(CC(=O)N2CCCC2)S(=O)(=O)c2ccccc2)c1 | -0.723 | 73.0* | 0.3 | 0.158 | 0.4 | 57.6*
COC(=O)c1ccc(CSc2n[nH]c(=S)s2)o1 | x | 57.9* | 0.4 | -0.546 | 0.8 | 19.6
O=C(N[C@@H](Cc1ccccc1)C(=O)OCc1ccccc1)c1nc[nH]c1C(=O)N1CCN(c2ccccc2)CC1 | x | x | x | -0.168 | x | x
COC(C[C@H](O)[C@@H](C)[C@H](O)COCc1ccccc1)OC | x | x | x | -0.0548 | x | x
C=CCn1c(Sc2nncn2C)nc2c1c(=O)[nH]c(=O)n2C | x | x | x | 0.158 | x | x
Cc1noc(C)c1COC(=O)CCCc1c[nH]c2ccccc12 | -0.121 | 80.7* | 0.2 | 1.01 | 0.1 | 93.4*
Cc1ccc(N(CC(=O)O)S(C)(=O)=O)cc1Cl | -1.23 | 6.3 | 0.9 | -0.19 | 1 | 1.0
Cc1cccc(NC(=S)NC2CC3CCCC(C2)N3Cc2cccs2)c1 (stereo unspecified) | x | -6.7 | 1.1 | 0.0355 | 1.1 | -7.6
CCOC(=O)N1CCN(C(=O)c2ccc(N3CCCC3=O)cc2)CC1 | x | 1.7 | 1 | 0.183 | 1 | 0.0
CC1=C(C(=O)Nc2cccnc2)C(c2ccc(C(C)C)cc2)n2ncnc2N1 (stereo unspecified) | 0.728 | x | x | -1.57 | x | x
CCc1ccc(C2CC(c3ccc(C)cc3)Nc3nc(N)nn32)cc1 (stereo unspecified) | 0.44 | -0.3 | 1 | -2.45* | 1 | -4.4
COc1ccc(C(=O)Nc2sc3c(c2C(=O)NCc2ccco2)CCCC3)cc1OC | x | 85.9* | 0.1 | 1.44 | 0.5 | 51.0*
O=C(N/N=C1\CCCc2ccccc21)c1ccc([N+](=O)[O-])cc1Cl | x | -30.2 | 1.3 | 0.782 | 0.9 | 10.6
CCCCCC(=O)Nc1cccc(C2=NOC3(C2)C[C@@H](C(N)=O)N(C(=O)c2ccc(Cl)cc2)C3)c1 (stereo partly specified) | x | x | x | 1.04 | x | x
Cc1cc(C(=O)OCC(=O)N2CCc3ccccc32)c(C)o1 | 0.534 | -13.7 | 1.1 | -0.355 | 1.1 | -11.3
Cc1ccc(C)n1CCN1CCN(CC(=O)Nc2cc(C(F)(F)F)ccc2Cl)CC1 | -1.54 | 44.7 | 0.6 | -0.0442 | 0.8 | 15.7
O=C(NNC(=O)c1ccc(O)cc1O)c1ccc(Cl)cc1 | x | -99.9 | 2* | -0.497 | 0.9 | 9.2
Cc1nc(SCC(=O)NCCc2ccccc2)c2oc3ccccc3c2n1 | x | 58.4* | 0.4 | 0.0108 | 0.4 | 64.8*
Cc1cc(C(=O)CSc2nnnn2-c2ccccc2)c(C)n1CC1CCCO1 (stereo unspecified) | 0.35 | -12.2 | 1.1 | -0.647 | 0.9 | 7.0
CCOc1ccc(N2CC(=O)Nc3ccccc3NCC2=O)cc1 | 0.0958 | 12.4 | 0.9 | -0.0462 | 0.9 | 8.7
Cc1c(Cl)cccc1-n1c(SCC(=O)NCc2cccs2)nnc1-c1ccncc1 | x | 76.6* | 0.2 | 1.34 | 0 | 96.8*
COCCn1c(SCC(=O)NC(=O)NC(C)(C)C)nc2ccccc21 | x | 26.8 | 0.7 | 0.0414 | 0.4 | 56.7*
COc1ccc(-c2cnc(OC(C)(C)C)nc2OC(C)(C)C)cc1OC | x | 25.6 | 0.7 | 0.591 | 0.9 | 8.3

Screening data deposited in PubChem BioAssay by several laboratories.
